Measurements: the supplement of paper PMC11732987, “Enantioselective OTUD7B fragment discovery through chemoproteomics screening and high-throughput optimisation” (Communications Chemistry, 2025)

Experiments:
Experiment in all cases: log2 ratio of Biotin-Ahx-Ub-VS probe labelling (compound/DMSO); higher = less target engagement, active = hit call of the paper (q ≤ 0.05, log2 ratio ≤ -1)
Details in all cases: treatment time: 3 h
[1] = compound: CCC1N(CCc2sccc12)C(=O)CCl
Method in brief: (§1)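 HEK293T lysate (495 µg per sample, in Tris/CHAPS/IGEPAL buffer with protease inhibitors) was exposed in triplicate to compound at 50 or 200 µM, or to DMSO, for 3 h, then to Biotin-Ahx-Ub-VS (0.5 µM final) for 1 h. The labelled DUBs were enriched on NeutrAvidin, digested with LysC and trypsin, and analysed by diaPASEF LC-MS/MS. Average base-two log ratios of compound over DMSO came from median-normalised label-free quantities by unpaired t-test. Only proteins with at least 2 unique peptides were used.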

[2] = compound: CN1c2ccccc2C(CS1(=O)=O)NC(=O)CCl
Method in brief: as §1

[3] = compound: Cl.ClCC(=O)N1CCc2ncncc2C1
Method in brief: as §1

[4] = compound: Cl.Cn1ncc2C(CCCc12)NC(=O)CCl
Method in brief: as §1

[5] = compound: ClCC(=O)NC1CCOc2ccccc12
Method in brief: as §1

[6] = compound: ClCC(=O)NC1CCCc2ccccc12
Method in brief: (§2)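 HEK293T lysate (495 µg per sample, in Tris/CHAPS/IGEPAL buffer with protease inhibitors) was treated in triplicate with compound over a concentration series or DMSO for 3 h, then with Biotin-Ahx-Ub-VS (0.5 µM final) for 1 h. Labelled DUBs were NeutrAvidin-enriched, digested with LysC and trypsin, and run by diaPASEF LC-MS/MS. Spectronaut label-free protein quantities were global-median-normalised. Values are average log2 ratios compound/DMSO from an unpaired t-test, using proteins with ≥2 unique peptides.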

[7] = compound: ClCC(=O)N[C@@H]1CCCc2ccccc12
Method in brief: as §2

[8] = compound: ClCC(=O)N[C@H]1CCCc2ccccc12
Method in brief: as §2

[9] = compound: CCC1N(CCc2cc(OC)c(Cl)cc12)C(=O)CCl
Method in brief: as §1

[10] = compound: CCCC1N(CCc2cc(OC)c(OC)cc12)C(=O)CCl
Method in brief: as §1

Measured: log2 ratio of Biotin-Ahx-Ub-VS probe labelling

USP8 (UniProt P40818)
UniProt P40818, sequence (P40818 whole entry): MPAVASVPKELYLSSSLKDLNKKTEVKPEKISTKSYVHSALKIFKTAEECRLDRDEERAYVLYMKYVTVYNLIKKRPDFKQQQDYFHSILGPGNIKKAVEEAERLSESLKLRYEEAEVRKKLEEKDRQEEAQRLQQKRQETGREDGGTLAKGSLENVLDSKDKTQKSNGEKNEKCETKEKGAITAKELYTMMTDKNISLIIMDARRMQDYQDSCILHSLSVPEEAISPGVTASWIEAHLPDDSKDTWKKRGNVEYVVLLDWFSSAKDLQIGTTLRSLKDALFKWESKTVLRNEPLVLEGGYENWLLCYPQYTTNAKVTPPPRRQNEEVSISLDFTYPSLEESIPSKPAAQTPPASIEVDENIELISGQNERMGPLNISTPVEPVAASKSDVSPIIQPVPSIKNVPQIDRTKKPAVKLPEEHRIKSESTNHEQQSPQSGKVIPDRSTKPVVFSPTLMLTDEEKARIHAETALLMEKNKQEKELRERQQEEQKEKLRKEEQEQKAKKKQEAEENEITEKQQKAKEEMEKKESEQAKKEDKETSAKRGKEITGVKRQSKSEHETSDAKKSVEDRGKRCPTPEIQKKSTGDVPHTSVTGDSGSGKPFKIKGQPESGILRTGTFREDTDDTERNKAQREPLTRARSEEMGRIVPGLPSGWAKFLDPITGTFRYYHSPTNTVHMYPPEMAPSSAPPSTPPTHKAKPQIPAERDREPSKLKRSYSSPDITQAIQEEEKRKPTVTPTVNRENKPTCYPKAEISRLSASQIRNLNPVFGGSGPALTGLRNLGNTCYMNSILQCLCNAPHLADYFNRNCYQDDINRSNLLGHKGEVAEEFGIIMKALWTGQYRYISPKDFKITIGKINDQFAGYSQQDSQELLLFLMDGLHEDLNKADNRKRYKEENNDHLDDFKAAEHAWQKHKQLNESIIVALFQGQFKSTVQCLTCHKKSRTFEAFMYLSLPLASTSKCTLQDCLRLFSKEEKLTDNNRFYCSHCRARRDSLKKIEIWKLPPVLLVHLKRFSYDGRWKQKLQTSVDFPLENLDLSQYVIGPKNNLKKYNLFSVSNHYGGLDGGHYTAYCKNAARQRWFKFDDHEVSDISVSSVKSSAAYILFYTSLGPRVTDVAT
inactive: [1]; compound concentration: 50uM -0.18 | [1]; compound concentration: 200uM -0.116 | [2]; compound concentration: 50uM -0.21 | [2]; compound concentration: 200uM -0.21 | [3]; compound concentration: 50uM -0.0841 | [3]; compound concentration: 200uM -0.378 | [4]; compound concentration: 50uM -0.0611 | [4]; compound concentration: 200uM 0.0851 | [5]; compound concentration: 50uM -0.212 | [5]; compound concentration: 200uM -0.0542 | [6]; compound concentration: 0.78uM -0.0473 | [6]; compound concentration: 1.56uM 0.0438 | [6]; compound concentration: 3.13uM -0.127 | [6]; compound concentration: 6.25uM -0.0217 | [6]; compound concentration: 12.5uM -0.0947 | [6]; compound concentration: 25uM -0.0983 | [6]; compound concentration: 50uM -0.0766 | [6]; compound concentration: 100uM -0.0121 | [6]; compound concentration: 200uM -0.102 | [7]; compound concentration: 0.78uM -0.0947 | [7]; compound concentration: 1.56uM -0.0445 | [7]; compound concentration: 3.13uM -0.000329 | [7]; compound concentration: 6.25uM -0.0324 | [7]; compound concentration: 12.5uM -0.0744 | [7]; compound concentration: 25uM -0.057 | [7]; compound concentration: 50uM -0.0549 | [7]; compound concentration: 100uM -0.0496 | [7]; compound concentration: 200uM -0.123 | [8]; compound concentration: 0.78uM -0.131 | [8]; compound concentration: 1.56uM -0.0656 | [8]; compound concentration: 3.13uM -0.0464 | [8]; compound concentration: 6.25uM 0.0547 | [8]; compound concentration: 12.5uM 0.00701 | [8]; compound concentration: 25uM -0.0406 | [8]; compound concentration: 50uM 0.000255 | [8]; compound concentration: 100uM -0.0245 | [8]; compound concentration: 200uM -0.143 | [9]; compound concentration: 50uM -0.0467 | [9]; compound concentration: 200uM -0.231 | [10]; compound concentration: 50uM -0.414 | [10]; compound concentration: 200uM -0.636

USP42 (UniProt Q9H9J4)
UniProt Q9H9J4, sequence (Q9H9J4 whole entry): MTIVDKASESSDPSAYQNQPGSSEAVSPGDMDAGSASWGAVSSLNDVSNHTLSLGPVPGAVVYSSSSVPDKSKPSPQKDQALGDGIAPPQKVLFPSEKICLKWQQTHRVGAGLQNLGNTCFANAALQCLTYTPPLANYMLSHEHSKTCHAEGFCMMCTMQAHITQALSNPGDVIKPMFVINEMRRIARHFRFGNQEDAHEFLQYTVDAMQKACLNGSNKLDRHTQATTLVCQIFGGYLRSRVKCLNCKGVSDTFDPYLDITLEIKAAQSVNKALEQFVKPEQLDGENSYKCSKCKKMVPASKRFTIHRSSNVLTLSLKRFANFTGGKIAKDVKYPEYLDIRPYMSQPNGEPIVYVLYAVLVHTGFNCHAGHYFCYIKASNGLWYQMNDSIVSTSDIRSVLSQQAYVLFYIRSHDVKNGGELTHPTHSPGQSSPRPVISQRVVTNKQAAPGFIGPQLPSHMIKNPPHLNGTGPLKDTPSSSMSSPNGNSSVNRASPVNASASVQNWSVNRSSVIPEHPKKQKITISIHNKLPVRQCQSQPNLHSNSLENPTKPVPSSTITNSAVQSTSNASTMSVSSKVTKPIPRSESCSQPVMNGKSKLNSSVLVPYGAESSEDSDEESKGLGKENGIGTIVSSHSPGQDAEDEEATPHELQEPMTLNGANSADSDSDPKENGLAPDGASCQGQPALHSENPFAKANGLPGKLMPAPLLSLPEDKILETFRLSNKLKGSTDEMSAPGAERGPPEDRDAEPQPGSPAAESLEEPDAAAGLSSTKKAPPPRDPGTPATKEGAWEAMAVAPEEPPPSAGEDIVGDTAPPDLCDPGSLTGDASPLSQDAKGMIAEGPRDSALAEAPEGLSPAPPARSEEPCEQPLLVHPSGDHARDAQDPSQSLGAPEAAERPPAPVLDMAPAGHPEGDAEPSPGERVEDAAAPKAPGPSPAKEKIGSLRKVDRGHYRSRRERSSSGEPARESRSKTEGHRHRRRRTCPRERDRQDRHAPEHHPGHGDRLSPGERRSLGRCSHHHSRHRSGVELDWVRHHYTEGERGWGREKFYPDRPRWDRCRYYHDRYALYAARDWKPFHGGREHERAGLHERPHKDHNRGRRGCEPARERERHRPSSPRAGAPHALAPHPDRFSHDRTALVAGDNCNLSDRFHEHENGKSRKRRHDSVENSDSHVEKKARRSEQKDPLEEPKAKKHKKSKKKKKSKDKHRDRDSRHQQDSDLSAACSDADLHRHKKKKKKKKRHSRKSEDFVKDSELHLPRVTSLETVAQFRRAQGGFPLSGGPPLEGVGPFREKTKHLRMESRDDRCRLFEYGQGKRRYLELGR
inactive: [1]; compound concentration: 50uM 0.0875 | [1]; compound concentration: 200uM 0.424 | [2]; compound concentration: 50uM 0.125 | [2]; compound concentration: 200uM 0.131 | [3]; compound concentration: 50uM 0.0642 | [3]; compound concentration: 200uM 0.249 | [4]; compound concentration: 50uM -0.167 | [4]; compound concentration: 200uM 0.115 | [5]; compound concentration: 50uM -0.093 | [5]; compound concentration: 200uM 0.371 | [6]; compound concentration: 0.78uM -0.0166 | [6]; compound concentration: 1.56uM -0.0953 | [6]; compound concentration: 3.13uM -0.0821 | [6]; compound concentration: 6.25uM -0.0491 | [6]; compound concentration: 12.5uM -0.106 | [6]; compound concentration: 25uM -0.0142 | [6]; compound concentration: 50uM -0.0733 | [6]; compound concentration: 100uM 0.00602 | [6]; compound concentration: 200uM -0.207 | [7]; compound concentration: 0.78uM 0.0511 | [7]; compound concentration: 1.56uM 0.0688 | [7]; compound concentration: 3.13uM 0.0123 | [7]; compound concentration: 6.25uM 0.154 | [7]; compound concentration: 12.5uM -0.0261 | [7]; compound concentration: 25uM 0.0226 | [7]; compound concentration: 50uM -0.157 | [7]; compound concentration: 100uM 0.109 | [7]; compound concentration: 200uM 0.00814 | [8]; compound concentration: 0.78uM -0.186 | [8]; compound concentration: 1.56uM -0.0565 | [8]; compound concentration: 3.13uM -0.196 | [8]; compound concentration: 6.25uM -0.273 | [8]; compound concentration: 12.5uM -0.0469 | [8]; compound concentration: 25uM 0.0215 | [8]; compound concentration: 50uM -0.0548 | [8]; compound concentration: 100uM 0.132 | [8]; compound concentration: 200uM -0.0982 | [9]; compound concentration: 50uM -0.199 | [9]; compound concentration: 200uM 0.281 | [10]; compound concentration: 50uM -0.0757 | [10]; compound concentration: 200uM 0.0626

USP39 (UniProt Q53GS9)
UniProt Q53GS9, sequence (Q53GS9 whole entry): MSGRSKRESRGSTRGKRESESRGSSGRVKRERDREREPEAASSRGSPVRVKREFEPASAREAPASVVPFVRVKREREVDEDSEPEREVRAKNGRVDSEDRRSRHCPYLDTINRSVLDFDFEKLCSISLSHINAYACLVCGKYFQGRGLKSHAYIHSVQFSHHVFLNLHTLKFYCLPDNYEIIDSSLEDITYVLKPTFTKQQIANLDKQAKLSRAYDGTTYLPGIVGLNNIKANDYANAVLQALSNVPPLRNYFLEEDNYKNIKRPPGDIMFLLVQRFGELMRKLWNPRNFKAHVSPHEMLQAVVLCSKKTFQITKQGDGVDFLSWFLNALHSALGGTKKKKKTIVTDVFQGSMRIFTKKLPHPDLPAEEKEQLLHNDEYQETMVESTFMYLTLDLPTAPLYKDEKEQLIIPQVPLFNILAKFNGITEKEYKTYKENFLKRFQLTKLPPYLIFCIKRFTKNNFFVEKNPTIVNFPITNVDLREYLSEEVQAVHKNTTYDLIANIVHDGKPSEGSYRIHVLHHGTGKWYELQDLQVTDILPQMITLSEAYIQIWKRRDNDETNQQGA
inactive: [1]; compound concentration: 50uM 0.0546 | [1]; compound concentration: 200uM -0.102 | [2]; compound concentration: 50uM -0.157 | [2]; compound concentration: 200uM -0.0618 | [3]; compound concentration: 50uM 0.0365 | [3]; compound concentration: 200uM -0.18 | [4]; compound concentration: 50uM 0.0136 | [4]; compound concentration: 200uM -0.0545 | [5]; compound concentration: 50uM 0.225 | [5]; compound concentration: 200uM -0.157 | [6]; compound concentration: 0.78uM -0.0849 | [6]; compound concentration: 1.56uM 0.00415 | [6]; compound concentration: 3.13uM -0.107 | [6]; compound concentration: 6.25uM -0.121 | [6]; compound concentration: 12.5uM -0.133 | [6]; compound concentration: 25uM -0.219 | [6]; compound concentration: 50uM -0.32 | [6]; compound concentration: 100uM -0.0966 | [6]; compound concentration: 200uM -0.188 | [7]; compound concentration: 0.78uM -0.138 | [7]; compound concentration: 1.56uM -0.0134 | [7]; compound concentration: 3.13uM 0.0533 | [7]; compound concentration: 6.25uM -0.0819 | [7]; compound concentration: 12.5uM -0.132 | [7]; compound concentration: 25uM -0.181 | [7]; compound concentration: 50uM -0.277 | [7]; compound concentration: 100uM -0.108 | [7]; compound concentration: 200uM -0.208 | [8]; compound concentration: 0.78uM 0.0296 | [8]; compound concentration: 1.56uM -0.22 | [8]; compound concentration: 3.13uM -0.0221 | [8]; compound concentration: 6.25uM -0.000844 | [8]; compound concentration: 12.5uM -0.0179 | [8]; compound concentration: 25uM -0.167 | [8]; compound concentration: 50uM -0.0419 | [8]; compound concentration: 100uM -0.206 | [8]; compound concentration: 200uM -0.187 | [9]; compound concentration: 50uM 0.209 | [9]; compound concentration: 200uM 0.0808 | [10]; compound concentration: 50uM -0.0814 | [10]; compound concentration: 200uM -0.0567

USP12 (UniProt O75317)
UniProt O75317, sequence (O75317 whole entry): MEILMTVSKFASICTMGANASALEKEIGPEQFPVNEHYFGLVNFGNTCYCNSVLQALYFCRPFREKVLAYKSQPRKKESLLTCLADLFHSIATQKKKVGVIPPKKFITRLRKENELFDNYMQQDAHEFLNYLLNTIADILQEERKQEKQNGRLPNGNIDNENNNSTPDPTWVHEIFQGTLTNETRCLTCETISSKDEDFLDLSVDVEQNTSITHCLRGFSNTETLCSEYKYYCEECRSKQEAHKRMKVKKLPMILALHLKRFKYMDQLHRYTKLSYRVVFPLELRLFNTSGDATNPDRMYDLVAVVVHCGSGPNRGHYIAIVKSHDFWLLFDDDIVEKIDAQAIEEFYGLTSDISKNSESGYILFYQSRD
inactive: [1]; compound concentration: 50uM -0.336 | [1]; compound concentration: 200uM -0.364 | [2]; compound concentration: 50uM -0.67 | [2]; compound concentration: 200uM -0.285 | [3]; compound concentration: 50uM -0.414 | [3]; compound concentration: 200uM 0.0587 | [4]; compound concentration: 50uM 0.232 | [4]; compound concentration: 200uM 0.133 | [5]; compound concentration: 50uM -0.0656 | [5]; compound concentration: 200uM -0.128 | [6]; compound concentration: 0.78uM -0.261 | [6]; compound concentration: 1.56uM -0.455 | [6]; compound concentration: 3.13uM -0.802 | [6]; compound concentration: 6.25uM -0.549 | [6]; compound concentration: 12.5uM -0.298 | [6]; compound concentration: 25uM -0.852 | [6]; compound concentration: 50uM -0.524 | [6]; compound concentration: 100uM -0.285 | [6]; compound concentration: 200uM -0.69 | [7]; compound concentration: 0.78uM -0.131 | [7]; compound concentration: 1.56uM 0.0424 | [7]; compound concentration: 3.13uM 0.272 | [7]; compound concentration: 6.25uM 0.0447 | [7]; compound concentration: 12.5uM -0.0347 | [7]; compound concentration: 25uM -0.263 | [7]; compound concentration: 50uM -0.715 | [7]; compound concentration: 100uM -0.0609 | [7]; compound concentration: 200uM -0.175 | [8]; compound concentration: 0.78uM -0.247 | [8]; compound concentration: 1.56uM -0.665 | [8]; compound concentration: 3.13uM 0.0603 | [8]; compound concentration: 6.25uM 0.103 | [8]; compound concentration: 12.5uM -0.0251 | [8]; compound concentration: 25uM -0.184 | [8]; compound concentration: 50uM -0.474 | [8]; compound concentration: 100uM -0.242 | [8]; compound concentration: 200uM -0.748 | [9]; compound concentration: 50uM -0.0261 | [9]; compound concentration: 200uM -0.904 | [10]; compound concentration: 50uM -0.303 | [10]; compound concentration: 200uM -0.368
